Assay [1] is described as follows: Nuclear factor erythroid 2-related factor 2/antioxidant responsive element (Nrf2/ARE) small molecule agonists: qHTS cell viability counter screen in human keratinocytes (AID 1919968; active means well fitted curve in the direction sought with a large enough effect in the repeat runs; an effect the other way counts as inactive or inconclusive; further: nearly all actives have a fitted effect of over 55% in size; further: potency means the concentration at half of the fitted maximal effect). In a few lines:
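Measured as CellTiter-Fluor fluorescence, this readout tracks cytotoxicity in the same wells as the ARE-luciferase screen. HaCaT reporter cells (1,500/well) received compounds after a 5 h pre-incubation and were exposed for 23 h.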
On the technique in general: qHTS replaces the single test concentration by a dilution series.

A short description of assay [2]: Nuclear factor erythroid 2-related factor 2/antioxidant responsive element (Nrf2/ARE) small molecule agonists: luciferase reporter gene qHTS assay in human keratinocytes (AID 1919969). Further: nearly all actives have a fitted effect of over 35% in size. Further: potency means the concentration at half of the fitted maximal effect. A general note: A reporter such as luciferase makes a cellular process visible.
Assay [3] deals with Gonadotropin-releasing hormone receptor (Homo sapiens) (UniProt P30968). In words: Human gonadotropin-releasing hormone receptor (GnRHR) small molecule agonists, calcium flux assay in GnRHR-HEK293 cells (AID 1920063). Further: nearly all actives have a fitted effect of over 35% in size. In a few lines: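 Fluorescence kinetics (480 nm excitation, 540 nm emission; 3 min, 1 s steps) report calcium mobilisation in human GnRHR-HEK293 cells in agonist mode. Dye incubation: 1 h, 37 C.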

Assay [4] deals with KiSS-1 receptor (Homo sapiens) (UniProt Q969F8). In words: Human kisspeptin (KISS1R) small molecule agonists, calcium flux assay in KISS1R-HEK293 cells (AID 1920064; active means well fitted curve in the direction sought with a large enough effect in the repeat runs; an effect the other way counts as inactive or inconclusive). The procedure, abridged: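 Measures KISS1R agonism through calcium-sensitive dye fluorescence in stably transfected HEK293 cells, read for 3 min after pin-tool compound delivery; 15-point titrations in triplicate.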
A general note: A change in cytosolic calcium serves as a functional read-out for many receptors and channels.

The nature of assay [5]: p53 small molecule agonists, cell-based qHTS assay with human liver microsomes (AID 1963577). The procedure, abridged:
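Fluorescence of the beta-lactamase reporter in p53RE-bla cells, detected with LiveBLAzer substrate (2 h, room temperature, dark), served as the read-out after 16 h compound exposure at 37 C with human liver microsomes and NADPH, each 0.5 mg/mL final.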

Assay [6] can be described thus: p53 small molecule agonists, cell-based qHTS assay with rat liver microsomes (AID 1963578). In a few lines:
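Cells carrying a p53 response element–beta-lactamase reporter were plated and rested 5 h, then dosed with compound in DMSO plus rat liver microsomes and NADPH, each at 0.5 mg/mL final. After 16 h at 37 C, LiveBLAzer substrate was added for 2 h.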

A short description of assay [7]: p53 small molecule agonists, cell-based qHTS assay with human liver microsomes: qHTS cell viability counter screen (AID 1963579). Further: nearly all actives have a fitted effect of over 45% in size. In a few lines:
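Cytotoxicity counter screen: p53RE-bla, 4,000 cells/well; 5 h settle, 37 C/5% CO2; cpd + HLM 0.5 mg/mL + NADPH 0.5 mg/mL (final); 16 h, 37 C; CellTiter-Glo, 30 min RT, luminescence.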

Assay [8] can be described thus: p53 small molecule agonists, cell-based qHTS assay with rat liver microsomes: qHTS cell viability counter screen (AID 1963580). Further: nearly all actives have a fitted effect of over 45% in size. In a few lines: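 In HCT-116 cells carrying a p53 response element-bla reporter, compounds were metabolically activated in situ by rat liver microsomes with NADPH over 16 h. Cell ATP content then served as the cytotoxicity measure.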
Assay [9] is described as follows: p53 small molecule agonists, cell-based qHTS assay: qHTS cell viability counter screen (AID 1963581). Further: nearly all actives have a fitted effect of over 45% in size. In a few lines: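 In the same plates used for the p53 bla reporter, HCT-116 cells given compounds for 16 h at 37 C received CellTiter-Glo; luminescence was recorded 30 min later at room temperature.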
The nature of assay [10]: p53 small molecule agonists, cell-based qHTS assay (AID 1963582; active means well fitted activation curve with a large enough effect in the signal ratio in the repeat runs, not every such curve was filed as active; the % refers to the signal ratio). The procedure, abridged: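 Compounds are pin-transferred in DMSO onto p53RE-bla cells and incubated 16 h at 37 C. The B/G FRET beta-lactamase substrate is then applied for 2 h at RT and fluorescence recorded.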
A short description of assay [11]: cAMP Responsive Elements (CRE) small molecule agonists, cell-based qHTS assay (AID 1963590). In a few lines: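 Cell line: CRE-bla HEK 293T; medium DMEM/10% dialyzed FBS/0.1 mM NEAA/1 mM pyruvate/25 mM HEPES; 3 h compound exposure; beta-lactamase FRET readout after 2 h substrate loading at RT.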
The nature of assay [12]: cAMP Responsive Elements (CRE) small molecule antagonists, cell-based qHTS assay (AID 1963591; active means well fitted inhibition curve with a large enough effect in the signal ratio in the repeat runs, not every such curve was filed as active; the % refers to the signal ratio). In a few lines: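 Inhibition of NKH477-driven (0.25 uM final) CRE-beta-lactamase signal in HEK293T cells, 3 h compound exposure at 37 °C, detected by FRET substrate fluorescence.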
The target of assay [13] is Beta-2 adrenergic receptor (Homo sapiens) (UniProt P07550). In words: Adrenergic beta2 receptor (ADRB2) small molecule antagonists, cell-based qHTS assay (AID 1963592). Further: series mostly up to about 92 µM; nearly all actives have a fitted effect of over 50% in size. In a few lines: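 Cells (CHO, stable ADRB2 overexpression) incubated 18-20hr at 37C; compounds added from DMSO; agonist mix (1nM isoproterenol, 100uM IBMX, 25uM Ro-20-1724) added; 0.5hr RT; d2-cAMP and anti-cAMP-cryptate added; 1hr RT; 665/615 nm read.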

Assay [14] has the same target. In words: Adrenergic beta2 receptor (ADRB2) small molecule agonists, cell-based qHTS assay (AID 1963593).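 Further: CHO cells stably overexpressing human ADRB2.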 The procedure, abridged: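 CHO cells stably over-expressing ADRB2 were plated overnight at 37C, then dosed with compounds plus a stimulation mix containing 100uM IBMX and 25uM Ro-20-1724 for 0.5hr at room temperature. cAMP was measured by HTRF competition, 1hr.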

Assay [15] has as its target D(2) dopamine receptor (Homo sapiens) (UniProt P14416). In words: Dopamine D2 receptor (DRD2) small molecule antagonists, cell-based qHTS assay (AID 1963595; active means well fitted inhibition curve with a large enough effect in the signal ratio in the repeat runs, with a control signal flat; the % refers to the signal ratio). The procedure, abridged: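 Stable D2 receptor HEK293 line, 24 h after seeding. Compound preincubated 10 min, then quinpirole (12 nM) with forskolin analogue NKH477 (200 nM), 30 min, room temperature. Detection by time-resolved FRET of cAMP.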

The target in assay [16] is 5-hydroxytryptamine receptor 2A (Homo sapiens) (UniProt P28223). In words: 5-hydroxytryptamine receptor 2A (HTR2A) small molecule antagonists, cell-based qHTS assay (AID 1963586). Further: nearly all actives have a fitted effect of over 45% in size. In a few lines: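 Antagonist-mode intracellular calcium assay: DOI (4 nM) added after 5 min compound pre-incubation at room temperature to dye-loaded HTR2A-CHO cells. Fluorescence followed for 3 min, sampled every second.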

Assay [17] has the same target. In words: 5-hydroxytryptamine receptor 2A (HTR2A) small molecule agonists, cell-based qHTS assay (AID 1963587). Further: nearly all actives have a fitted effect of over 30% in size. The procedure, abridged: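 HTR2A-CHO cells, plated 18 h at 37 C/5% CO2, dye-loaded 1 h at 37 C; compounds in DMSO added by pin tool (agonist mode). Intracellular calcium flux read as kinetic fluorescence on FDSS over 2 min at 1 s intervals.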
Assay [18] addresses Muscarinic acetylcholine receptor M1 (Homo sapiens) (UniProt P11229). In words: Cholinergic receptor muscarinic 1 (CHRM1) small molecule agonists, cell-based qHTS assay (AID 1963589). Further: nearly all actives have a fitted effect of over 35% in size. The procedure, abridged:
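Each compound was tested at 15 concentrations across three independent runs on dye-loaded CHO cells stably expressing human CHRM1, reading intracellular calcium fluorescence kinetically at 1 sec intervals.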

Assay [19] has as its target D(2) dopamine receptor (Homo sapiens) (UniProt P14416). In words: Dopamine D2 receptor (DRD2) small molecule agonists, cell-based qHTS assay (AID 1963594). Further: nearly all actives have a fitted effect of over 35% in size. The procedure, abridged:
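HEK293 cells stably expressing DRD2 were cultured 24 h at 37 C, then given Ro20-1724 (0.1 mM final) and compounds for 10 min at room temperature. NKH477 (200nM) was then added for 30 min. cAMP was read by HTRF.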

The target of assay [20] is Muscarinic acetylcholine receptor M1 (Homo sapiens) (UniProt P11229). In words: Cholinergic receptor muscarinic 1 (CHRM1) small molecule antagonists, cell-based qHTS assay (AID 1963588). Further: nearly all actives have a fitted effect of over 40% in size. Further: potency means the concentration at half of the fitted maximal effect. In a few lines: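 CHRM1-CHO calcium-flux assay, antagonist mode. Cells were seeded 18 h, dye-loaded 1 h at 37 C and given compound for 5 min at RT, then acetylcholine was added at 50nM. FDSS fluorescence was read 3 min; 15 concentrations, three runs.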

Values joined by “and” are separate entries in the source; they are usually repeats but may differ in a detail not shown here. Equal values may be shown once. Values without a mark were called inactive. Inconclusive results are not listed. Active and inactive are the calls of the source. Unless noted, the call rests on the fitted dose curve.
On the % scale 0 is the no-effect control and ±100 the full control effect.

5-hydroxytryptamine receptor 2A (Homo sapiens), sequence (P28223 whole entry, looked up): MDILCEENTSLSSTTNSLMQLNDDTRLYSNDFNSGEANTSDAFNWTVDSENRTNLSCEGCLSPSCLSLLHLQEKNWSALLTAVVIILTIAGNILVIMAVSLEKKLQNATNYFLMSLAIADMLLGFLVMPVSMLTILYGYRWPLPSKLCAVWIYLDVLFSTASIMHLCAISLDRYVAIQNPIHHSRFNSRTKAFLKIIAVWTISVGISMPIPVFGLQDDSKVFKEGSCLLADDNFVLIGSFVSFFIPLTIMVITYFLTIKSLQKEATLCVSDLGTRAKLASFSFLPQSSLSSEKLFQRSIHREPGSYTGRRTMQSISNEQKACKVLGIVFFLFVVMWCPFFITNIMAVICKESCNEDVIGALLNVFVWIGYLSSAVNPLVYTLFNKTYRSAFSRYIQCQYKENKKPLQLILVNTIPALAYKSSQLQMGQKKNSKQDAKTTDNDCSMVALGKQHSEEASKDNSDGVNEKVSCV
Beta-2 adrenergic receptor (Homo sapiens), sequence (P07550 whole entry, looked up): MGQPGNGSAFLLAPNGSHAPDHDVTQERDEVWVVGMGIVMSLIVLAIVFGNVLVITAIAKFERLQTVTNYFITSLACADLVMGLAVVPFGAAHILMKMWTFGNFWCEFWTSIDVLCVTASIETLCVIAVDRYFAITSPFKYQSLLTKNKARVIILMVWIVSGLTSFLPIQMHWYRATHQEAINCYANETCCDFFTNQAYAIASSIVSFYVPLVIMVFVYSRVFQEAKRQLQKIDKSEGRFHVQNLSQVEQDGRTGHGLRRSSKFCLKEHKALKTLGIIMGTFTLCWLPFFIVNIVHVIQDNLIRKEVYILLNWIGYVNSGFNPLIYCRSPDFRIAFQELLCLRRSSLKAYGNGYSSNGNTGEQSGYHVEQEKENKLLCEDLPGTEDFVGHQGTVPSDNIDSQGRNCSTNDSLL
Gonadotropin-releasing hormone receptor (Homo sapiens), sequence (P30968 whole entry, looked up): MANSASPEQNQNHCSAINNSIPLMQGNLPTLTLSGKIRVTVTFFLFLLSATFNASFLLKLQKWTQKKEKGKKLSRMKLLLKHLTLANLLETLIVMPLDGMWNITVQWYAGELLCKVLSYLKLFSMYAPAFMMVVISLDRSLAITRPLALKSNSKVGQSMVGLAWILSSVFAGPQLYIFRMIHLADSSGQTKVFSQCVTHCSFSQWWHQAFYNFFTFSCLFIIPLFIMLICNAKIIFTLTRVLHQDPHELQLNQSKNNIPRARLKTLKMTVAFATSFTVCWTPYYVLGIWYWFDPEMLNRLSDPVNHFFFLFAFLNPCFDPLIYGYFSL
D(2) dopamine receptor (Homo sapiens), sequence (P14416 whole entry, looked up): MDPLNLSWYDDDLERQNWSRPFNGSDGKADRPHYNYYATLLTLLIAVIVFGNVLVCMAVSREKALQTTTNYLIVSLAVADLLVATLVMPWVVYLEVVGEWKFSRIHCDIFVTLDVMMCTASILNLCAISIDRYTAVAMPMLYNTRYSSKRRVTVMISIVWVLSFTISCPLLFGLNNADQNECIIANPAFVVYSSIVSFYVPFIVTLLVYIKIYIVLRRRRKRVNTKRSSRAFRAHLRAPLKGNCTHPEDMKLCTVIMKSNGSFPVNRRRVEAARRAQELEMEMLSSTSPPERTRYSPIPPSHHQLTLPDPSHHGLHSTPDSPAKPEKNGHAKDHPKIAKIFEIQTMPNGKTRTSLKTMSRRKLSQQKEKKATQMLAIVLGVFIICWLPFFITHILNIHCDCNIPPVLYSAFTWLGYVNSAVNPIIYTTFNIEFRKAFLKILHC
KiSS-1 receptor (Homo sapiens), sequence (Q969F8 whole entry, looked up): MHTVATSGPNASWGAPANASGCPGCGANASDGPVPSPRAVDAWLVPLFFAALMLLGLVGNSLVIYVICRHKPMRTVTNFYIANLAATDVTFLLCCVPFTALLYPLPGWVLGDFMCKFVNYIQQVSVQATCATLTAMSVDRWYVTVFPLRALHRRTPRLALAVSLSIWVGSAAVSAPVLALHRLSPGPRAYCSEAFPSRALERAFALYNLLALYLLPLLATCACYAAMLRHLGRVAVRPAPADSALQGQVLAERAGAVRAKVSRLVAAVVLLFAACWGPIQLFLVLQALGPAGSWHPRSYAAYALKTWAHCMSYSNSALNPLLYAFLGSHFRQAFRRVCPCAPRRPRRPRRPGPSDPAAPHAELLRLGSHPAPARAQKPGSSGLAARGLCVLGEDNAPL
Muscarinic acetylcholine receptor M1 (Homo sapiens), sequence (P11229 whole entry, looked up): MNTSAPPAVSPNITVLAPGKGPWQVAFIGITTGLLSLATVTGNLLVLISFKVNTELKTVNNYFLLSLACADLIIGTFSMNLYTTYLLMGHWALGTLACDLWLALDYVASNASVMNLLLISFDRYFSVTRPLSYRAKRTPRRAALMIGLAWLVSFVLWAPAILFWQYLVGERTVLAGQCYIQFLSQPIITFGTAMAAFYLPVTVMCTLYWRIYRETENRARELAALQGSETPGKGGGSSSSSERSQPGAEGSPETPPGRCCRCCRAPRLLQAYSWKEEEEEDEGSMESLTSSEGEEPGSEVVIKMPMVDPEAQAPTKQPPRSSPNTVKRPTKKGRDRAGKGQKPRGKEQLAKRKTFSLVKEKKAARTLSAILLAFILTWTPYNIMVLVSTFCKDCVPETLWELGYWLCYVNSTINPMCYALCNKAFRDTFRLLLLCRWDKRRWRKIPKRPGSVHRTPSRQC

Consider `[N-]=[N+]=CC(=O)OC[C@H](N)C(=O)O`, for which the Potency result in assay [1], in [2], in assay [3], in assay [4], in [5] and in [6] was “inactive” throughout. Also, the Potency entry in assay [7], in [8], in assay [9], in assay [10], in [11] and in assay [12] was “inactive” each time. The Potency entry in [13], in assay [14] and in assay [15] was “inactive” each time.

For the molecule `O=P(O)(O)CN(CP(=O)(O)O)CP(=O)(O)O`, the Potency result in assay [1], in [2], in [3], in [4], in assay [5] and in assay [6] was “inactive” each time. Moreover, the Potency result in assay [8], in [9], in assay [10], in [16], in assay [17] and in assay [18] was “inactive” each time. Further, the Potency entry in [11], in [12], in assay [13], in assay [19] and in [15] was “inactive” in each case.

Consider `ClC1=C(Cl)C2(Cl)C3C(Cl)C=CC3C1(Cl)C2(Cl)Cl` (stereo not drawn), for which the Potency in assay [1] is 27.4 µM (active) and 61.1 µM (active). Moreover, the Potency entry in assay [2], in [3], in assay [4], in assay [5], in assay [6] and in assay [7] was “inactive” each time. Further, the Potency result in assay [8], in [9], in assay [10], in assay [16], in assay [17] and in assay [20] was “inactive” each time. For the same molecule, the Potency result in assay [18], in assay [11], in assay [12], in assay [13] and in assay [19] was “inactive” in each case.

As for `CCC(Cl)[N+](=O)[O-]` (stereo not drawn), the Potency entry in assay [1], in assay [2], in assay [3], in [4], in [5] and in [6] was “inactive” each time. Also, the Potency result in [7], in assay [8], in assay [10], in assay [16], in [17] and in assay [20] was “inactive” each time. Besides, the Potency result in assay [12], in [13], in assay [19] and in [15] was “inactive” in each case.

On to `C=CCN1C[C@H](C)N([C@H](c2ccc(C(=O)N(CC)CC)cc2)c2cccc(OC)c2)C[C@H]1C`, for which the Potency entry in assay [1], in assay [2], in assay [3], in [5], in assay [6] and in assay [7] was “inactive” throughout. In addition, the Potency result in [8], in [9], in assay [10], in assay [16], in assay [17] and in assay [18] was “inactive” in each case. Also, the Potency entry in assay [11], in [12], in assay [13], in assay [19] and in assay [15] was “inactive” each time. The Potency in [20] was 2.59 µM (active).

Turning to `CO[C@@H]1[C@H](OC(=O)NC(=O)CCl)CC[C@]2(CO2)[C@H]1[C@@]1(C)O[C@@H]1CC=C(C)C`, the activity change, negative = cytotoxicity in [1] is -2.18% [at 19 µM]; in assay [7] it was 1.12% [at 13.5 µM]; in assay [8] it was -0.0178% [at 13.5 µM]; in [9] it was 4.01% [at 13.5 µM]. The Potency in assay [2] was 16.7 µM (active). Further, in [3], the activity change is 0.0131% [at 11.8 µM, active compounds read high]. Moreover, the activation was -1.53% [at 13.5 µM] in assay [5]; 1.99% [at 13.6 µM] in assay [6]; -1.88% [at 13.5 µM] in [10]; -4.56% [at 15.9 µM] in assay [17]; -0.344% [at 15.8 µM] in [18]; -1.17% [at 19 µM] in [11]. The activation is 4.33% [at 19 µM] in assay [14] and 1.8% [at 19 µM] in [19]. The activity, negative = inhibition in assay [16] was -0.303% [at 12.7 µM]; in assay [20], 56% [at 12.6 µM]. For the same molecule, the activity change, negative = inhibition in [12] is -7.46% [at 18.9 µM]; in assay [13] it was -3.1% [at 19 µM]; in assay [15], -0.406% [at 18.9 µM].

As to `Clc1ccccc1-c1nnc(-c2ccccc2Cl)nn1`, the Potency result in assay [1], in assay [3], in assay [4], in assay [7], in assay [8] and in assay [9] was “inactive” throughout. The Potency entry in assay [16], in assay [17], in assay [20], in assay [18], in assay [11] and in assay [12] was “inactive” throughout. Moreover, the Potency result in assay [13], in [14], in assay [19] and in assay [15] was “inactive” each time. The Potency in assay [2] is 19.2 µM (active) and 5.43 µM (active).

Consider `CCNc1nc(Cl)nc(NCC)n1`, for which the Potency result in assay [1], in assay [2], in assay [3], in assay [5], in assay [6] and in [7] was “inactive” in each case. Moreover, the Potency entry in [8], in assay [9], in [10], in [16], in assay [17] and in assay [20] was “inactive” throughout. The Potency result in assay [18], in [11], in assay [12], in assay [13], in assay [19] and in assay [15] was “inactive” in each case.

The values above are taken from PubChem BioAssay (Tox21).
